pCIP destab: lowers stability of the mouse p/CIP coactivator protein | Q05BA5 | F442A p/CIP-EGFP cells, EGFP fluorescence, 16 h | decrease of EGFP signal, % at 10 µM | 290,000 compounds, 0.01% hits;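 active = EGFP signal decrease of at least 30% at 10 µM or well 3 SD below plate mean, unless failing retest; inactive = the rest, including hits failing retest or dose response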
GPR7 antag: human neuropeptides B/W receptor 1 antagonism; AID 1861; inhibition, % at 4.4 µM; 290,000 compounds, 1.1% hits; GPR7-expressing cells, fluorescence antagonist assay; P48145; in the data active = inhibition above about 16%, passing the limit was not always enough;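 also: cells stimulated with the agonist NPW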
VLA-4 inh: inhibition in a human VLA-4 binding assay. 330,000 compounds, 0.2% hits. P13612. inhibition, % (about 7 µM as worked out from the volumes in the protocol). VLA-4 expressing cells, ligand binding flow cytometry; in the data active = inhibition above about 50%
JMJD2C inh: blocks human GASC-1 demethylase activity | inhibition, % at 2.35 µM | Q9H3R0 | 330,000 compounds, 0.069% hits | GST-JMJD2C(1-420) H3K9me3 demethylation, DELFIA europium;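 active = more than half of a compound's replicate wells show inhibition beyond 50%, single wells judged on their own value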;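 also: signal counts dimethyl H3K9 product captured on neutravidin plate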
GPR7 antag conf: human GPR7 antagonism, confirmation assay | inhibition, % at 4.4 µM | GPR7-expressing cells, calcium fluorescence antagonist mode | AID 1952 | shares compounds with GPR7 antag | 2,400 compounds, 52% hits; in the data active = inhibition above about 24%;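 also: stimulated with the GPR7 agonist NPW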
MCHR1 antag: antagonizes human MCHR1, a GPR7 antagonist counter-screen; shares compounds with GPR7 antag; MCHR1-expressing cells, fluorescence antagonist assay; inhibition, % at 4.4 µM; 2,400 compounds, 62% hits; AID 2148; in the data active = inhibition above about 22%
Numbers stand for hits; i = inactive; nt = no result shown. An excerpt weighted towards active compounds, which were near 1.2% of everything screened.

SMILES	pCIP destab	GPR7 antag	VLA-4 inh	JMJD2C inh	GPR7 antag conf	MCHR1 antag
CCOc1ccc(Oc2c(/C=N/NC(N)=O)c(C)nn2-c2ccccc2)cc1	i	i	i	i	nt	nt
Cc1cccn2c(CN(C)CCC3CCCCO3)c(C(=O)N3CCCCC3)nc12 (stereo not drawn)	i	38	i	i	i	i
Cc1ccccc1OCC(=O)Nc1ccc2c(c1)COC2=O	i	i	i	i	nt	nt
O=[N+]([O-])c1c(Nc2cccc(O)c2)cc(Cl)c2nonc12	i	35	i	i	81	101
CSc1sc(C(=O)N(C)C)c2c1S(=O)(=O)N(C)c1ccccc1-2	i	i	i	i	nt	nt
COC(=O)Cc1ccc(NC(=O)c2ccc3c(c2)C(=O)N(Cc2cccnc2)C3=O)cc1	i	i	i	i	nt	nt
CN1C(=O)C(=C2CCCCCC2)SC1=S	i	31	i	i	i	i
CC(C)(C)c1ccc(C(=O)N2CCC(C(=O)c3ccccc3)CC2)cc1	i	41	i	i	39	38
CCCNC(=O)Nc1cc(OCC)c(N2CCOCC2)cc1OCC	i	i	i	i	nt	nt
COc1ccc(NCc2cc(=O)oc3cc(NC(C)=O)ccc23)cc1	i	i	i	i	nt	nt
COc1ccc(S(=O)(=O)Oc2ccccc2C(=S)N2CCOCC2)cc1	i	i	i	i	nt	nt
CC1CCN(S(=O)(=O)c2ccc(NC(=O)CNC3CCCCC3)cc2)CC1	i	i	i	i	nt	nt
CCCn1c(N)cc(=O)n(CCC)c1=O	i	i	i	i	nt	nt
CN(C(=O)COc1cc(=O)n(C)c2ccccc12)c1cccc(Cl)c1	i	i	i	i	nt	nt
Cn1cccc1/C=C(/C#N)c1ccc(F)cc1	i	26	i	i	i	i
COc1ccc(C(=O)N(C(C)C)C(C)C)c(OC)c1	i	25.1	i	i	i	i
Cc1cc(CN(C)Cc2ccc(OCC(O)CN(C)Cc3ccccc3)cc2)on1 (stereo not drawn)	i	i	i	i	nt	nt
CC(C)C[C@@H](CO)N1CCN(Cc2ccc([N+](=O)[O-])cc2)CCC1=O	i	i	i	i	nt	nt
O=[N+]([O-])c1cccc(S(=O)(=O)NCC2CC3CCC2C3)c1 (stereo not drawn)	i	38	i	i	i	i
CN(CC(=O)Nc1cccc(C(F)(F)F)c1)Cc1ccccc1	i	26.2	i	i	24.0	35.1
O=C1CCC(C(=O)NC2(C(=O)NC3CCCCC3)CCCCC2)N1 (stereo not drawn)	i	i	i	i	nt	nt
COc1ccc2nc(C)cc(N3CCOCC3)c2c1	i	22	i	i	i	i
CC1(C)Nc2ccccc2N(Cc2ccc([N+](=O)[O-])cc2)C1=O	i	i	i	i	nt	nt
C/C(=N/NC(=O)c1cccs1)c1cccc(NC(=O)C2CC2)c1	i	36	i	i	i	i
Cc1noc(C)c1S(=O)(=O)NCc1ccc(CN(C)C)cc1	nt	nt	i	i	nt	nt
SMILES	pCIP destab	GPR7 antag	VLA-4 inh	JMJD2C inh	GPR7 antag conf	MCHR1 antag
Cc1cc(Cl)cc(C)c1OCCNCc1ccccc1	i	i	i	i	nt	nt
O=S(=O)(NC1CCCC1)c1ccc(S(=O)(=O)NC2CCCC2)cc1	i	43	i	i	51	33
COc1cccc(OC)c1C(=O)Nc1cccc2c1CCCC2	i	i	i	i	nt	nt
CN=c1scc(-c2ccc(F)cc2)n1/N=C/c1ccc(O)c(O)c1	i	23.1	nt	nt	33.1	i
O=C(Nc1nc(-c2ccc(Cl)s2)cs1)c1ccco1	i	i	i	i	nt	nt
Cc1cccc(N2CCN(S(=O)(=O)c3cc(-c4cc(C)no4)ccc3C)CC2C)c1 (stereo not drawn)	i	31	i	i	45	61
Cn1cc(CN2C[C@H]3CC[C@H]2C3)c(-c2ccccc2F)n1	i	i	i	i	nt	nt
OCCCCNCc1ccc(OCc2ccc(Cl)cc2Cl)cc1	i	38.6	i	i	66.5	58.5
COc1cc(C)c(NC(=O)COc2ccc3c(c2)CCC3)cc1OC	nt	nt	i	i	nt	nt
c1ccc(OCCSc2nnnn2-c2ccccc2)cc1	i	31	i	i	i	35
CN(C)CCCN(C(=O)CCc1ccccc1)c1nc2ccc(F)cc2s1	i	i	i	i	nt	nt
